# Inconclusive results are not listed. Unmarked numbers belong to inactive results. The source made the active and inactive calls. The call rests on the fitted dose curve; in most records, active means well fitted cell-killing curve with a large enough effect in the repeat runs; inconclusive means weak or mixed curves, or effect the other way; inactive means flat fitted curve, though single readings scatter.
# Test: qHTS assay to identify small molecule agonists of the sonic hedgehog signaling (Shh) pathway - cell viability counter screen (AID 1259366); further: nearly all actives have a fitted effect of over 50% in size
# Details: NIH/3T3 Gli1-Luc viability, CellTiter-Fluor, 24 h; series mostly up to 92.4 µM; viability change, negative = cytotoxic: at the top concentration
# Description: National Center for Advancing Translational Sciences [NCATS]
# NIH Chemical Genomics Center [NCGC]
# U.S. Environmental Protection Agency [EPA]
# National Institutes of Environmental Health Sciences [NIEHS]
# National Toxicology Program [NTP]
# U.S. Food and Drug Administration [FDA]
# The sonic hedgehog (Shh) pathway is essential for normal embryonic development. Dysregulation of the Shh pathway can cause severe developmental defects in organs. Therefore chemicals that interfere with the pathway are potential developmental toxicants. A cell line designated 3T3Gli1-Luc (DMB/OARSA/CFSAN/FDA, Laurel, MD), a NIH/3T3 derived clone containing stably integrated Gli1-Luc reporter is used to detect chemical interference of the Shh pathway, by changes in the expression of the firefly Luc gene under the control of the Gli1 transcriptional response element. This cell line was used to screen Tox21 libraries for identifying and prioritizing the potential developmental toxicants that interfere Shh pathway. The cytotoxicity of the compounds was tested in parallel by measuring the cell viability using CellTiter-Fluor assay system (Promega, Madison, WI) in the same wells.
# Tox21 Assay Protocol Summary:
# 3T3 Gli1-Luc cells were dispensed at 2,000 per well in 5uL of culture medium into white solid bottom 1536-well plates (Greiner Bio-One, Monroe, NC) using a Multidrop Combi (Thermo Scientific, Waltham, MA) dispenser. The assay plates were incubated at 37 C and 5% CO2 for 4hr, and then 23nL of compounds dissolved in DMSO and positive control were transferred using a Pintool station (Wako, San Diego, CA). The assay plates were incubated at 37C and 5% CO2 for 24hr. For viability read, after 23hr of compound treatment, 1uL of CellTiter-Fluor reagent (Promega Corporation, Madison, WI) was added to each well of the assay plates using Flying Reagent Dispenser (FRD, Aurora Discovery, San Diego, CA) and incubated the assay plates at 37C for 1hr. The fluorescence signal was quantified using a ViewLux plate reader (Perkin Elmer, Shelton, CT).
# On the % scale 0 is the no-effect control and ±100 the full control effect; potency means the concentration at half of the fitted maximal effect.
SMILES,Potency,"viability change, negative = cytotoxic"
C#CC1(O)CC[C@H]2[C@@H]3CCC4=CCCC[C@@H]4[C@H]3CC[C@@]21C (stereo not given in full),26.6 µM (active),
CCC(COC(=O)CCS)(COC(=O)CCS)COC(=O)CCS,,0.705%
CCCCC/C=C\C/C=C\CCCCCCCC(=O)O,inactive,
Cl[Si](Cl)(c1ccccc1)c1ccccc1,,3.05%
CCCc1ccc(OCC(=O)N2CCN(C(=O)COc3ccc(CCC)cc3OC)CC2)c(OC)c1,,-24.3% [at 42.5 µM]
O=C(/C=C/c1ccccc1)OC/C=C/c1ccccc1,,3.39%
CC(C)(C)NSc1nc2ccccc2s1,,0.0717%
C=CC(C)(CCC=C(C)C)OC=O (stereo not given),,-0.641%
Oc1c(I)cc(Cl)c2cccnc12,inactive,
CC(C)(C)C1CCC(=O)CC1,,18.3%
CC1(C)CCC[C@]2(C)[C@H]3CC(=O)O[C@]3(C)CC[C@@H]12,,-8.2%
CCc1cccc(CC)c1NC(=O)CN(CC(=O)O)CC(=O)O,,-2.16% [at 42.5 µM]
COC(=O)C1=C(C)NC(C)=C(C(=O)OCCN2CCN(C(c3ccccc3)c3ccccc3)CC2)C1c1cccc([N+](=O)[O-])c1 (stereo not given),,-11.1% [at 42.5 µM]
Cc1ccc(O)c(N)c1,43.3 µM (active),
Cc1ccc(O)c(O)c1,21.1 µM (active),
CCC(=O)OC(=O)CC,,6.22%
COc1cccc(OC)c1C(=O)O,,3.62%
CCc1ccc(Br)cc1,,-0.276%
O=C(O)c1ccc2cc(C(=O)O)ccc2c1,,0.927%
O=C(O)c1cc(=O)c2ccccc2o1,,1.58% [at 42.5 µM]

SMILES,Potency,"viability change, negative = cytotoxic"
OCCN1CCN(CCCN2c3ccccc3Sc3ccc(C(F)(F)F)cc32)CC1,23.7 µM (active),
O=C(O)c1cc(N=Nc2ccc([N+](=O)[O-])cc2)ccc1O,26.8 µM (active),
Cc1cccc(C)c1NC(=O)c1ccc(N)cc1,,1.2% [at 42.5 µM]
Cc1cc(C(C#N)c2ccc(Cl)cc2)c(Cl)cc1NC(=O)c1cc(I)cc(I)c1O (stereo not given),,0.652% [at 42.5 µM]
CC/C=C\CCCCCO,,5.82%
C=Cc1cccc(C)c1,inactive,
C[C@@H](O)[C@H](N)C(=O)O,,6.05% [at 19 µM]
CCCCC(CC)COC(=O)CCCCC(=O)OCc1ccccc1 (stereo not given),,-3.45%
Cc1ccc(C(=O)O)cc1,,1.59%
OC1CCCc2ccccc21 (stereo not given),,3.14%
CC1=CCC(=C(C)C)CC1,,2.07%
CCC(C)(CCC(C)C)C(=O)[O][Sn]([CH3])([CH3])[O]C(=O)C(C)(CC)CCC(C)C (stereo not given),,22.9%
CC(C)CCOC(=O)/C=C/c1ccccc1,,-3.73%
CC[C@H](C)COC(=O)/C=C/c1ccc(N=Cc2ccc(OC)cc2)cc1,,-14.9%
c1ccsc1,,0.087%
CCN1C(=O)c2ccccc2C1Nc1ccc(OCCN2CCCCC2)cc1 (stereo not given),,-3.03% [at 42.5 µM]
CCCCCc1ccc(Cl)cc1,,2.75%
O=C1NC(=O)[C@@H]2CC=CC[C@H]12,,5.47%
O=C(Nc1ccc2c(O)c(N=Nc3ccc(N=Nc4ccc(S(=O)(=O)O)cc4)cc3)c(S(=O)(=O)O)cc2c1)c1ccccc1,10.9 µM (active),
CCCCCCCCCCCC(=O)OCC(C)OC(=O)CCCCC(=O)O (stereo not given),,-0.195% [at 42.5 µM]
